Test results published in the supplement of paper PMC13380429.

Test system: Vero E6 infected with SARS-CoV-2
Test: inhibition of SARS-CoV-2 cytopathic effect; higher = more antiviral protection, active = above 15
Conditions: 48 h

Measured: inhibition of SARS-CoV-2 cytopathic effect

C=C1/C(=C\C=C2/CCC[C@]3(C)[C@@H]([C@H](C)/C=C/[C@@H](O)C4CC4)CC[C@@H]23)C[C@@H](O)C[C@@H]1O [calcipotriol]
inactive: 1 nM -0.16% | 8.33 nM 1.94% | 100 nM -0.66% | 833.33 nM 0.91% | 10000 nM 3.83%

CC1(C)S[C@@H]2[C@H](N3C(=O)[C@@H](c4ccccc4)NC3(C)C)C(=O)N2[C@H]1C(=O)O [hetacillin]
inactive: 1 nM -0.32% | 8.33 nM 0.69% | 100 nM 0.82% | 833.33 nM 2.11% | 10000 nM 2.77%

Cc1ccccc1NC(=N)Nc1ccccc1C [ditolylguanidine]
inactive: 1 nM 1.39% | 8.33 nM 1.77% | 100 nM -1.06% | 833.33 nM -2.29% | 10000 nM -0.63%

O=S(=O)(c1cccc2c(O)nccc12)N1CCCNCC1 [hydroxyfasudil]
inactive: 1 nM -1.12% | 8.33 nM -1.29% | 100 nM -1.81% | 833.33 nM -2.35% | 10000 nM -0.71%

O=C(NO)C1(CS(=O)(=O)c2ccc(Oc3ccc(Cl)cc3)cc2)CCOCC1
inactive: 1 nM -0.75% | 8.33 nM -2.34% | 100 nM 0.31% | 833.33 nM -0.91% | 10000 nM -11.7%

C=CC(N)CCC(=O)O (stereo not given) [vigabatrin]
inactive: 1 nM -9.39% | 8.33 nM -9.03% | 100 nM -9.5% | 833.33 nM -11% | 10000 nM -9.82%

Clc1ccc(CCCOCCCN2CCCCC2)cc1 [pitolisant]
inactive: 1 nM 1.67% | 8.33 nM 1.19% | 100 nM -1.62% | 833.33 nM -2.26% | 10000 nM -0.08%

NC(=O)[C@H]1CCS[C@@H]2C[C@]3(CCCN3C(=O)Cc3ccc(NC(=O)COc4ccc(Cl)cc4Cl)cc3)C(=O)N12
inactive: 1 nM 0.49% | 8.33 nM 0.01% | 100 nM 1.37% | 833.33 nM 0.74% | 10000 nM -6.32%

O=C(/C=C/c1ccc(O)c(O)c1)OCCc1ccccc1 [caffeic-acid-phenethyl-ester]
inactive: 1 nM -3.4% | 8.33 nM -2.75% | 100 nM -2.14% | 833.33 nM 2.36% | 10000 nM 7.5%

NCC(CC(=O)O)c1ccc(Cl)cc1 (stereo not given) [baclofen]
inactive: 1 nM -0.225% | 8.33 nM -1.56% | 100 nM -2.14% | 833.33 nM 0.04% | 10000 nM -0.06%

CN1C[C@@H]2C[C@H]1CN2c1cc2c(cc1F)c(=O)c(C(=O)O)cn2C1CC1 [danofloxacin]
inactive: 1 nM 0.88% | 8.33 nM -1.78% | 100 nM 0.43% | 833.33 nM 2.27% | 10000 nM 6.15%

Nc1ccn([C@@H]2CS[C@H](CO)O2)c(=O)n1 [lamivudine]
inactive: 1 nM -0.38% | 8.33 nM 0.6% | 100 nM -0.56% | 833.33 nM -0.22% | 10000 nM 4.96%

CCC(C)(Oc1ccc(C2(c3ccc(OC(C)(CC)C(=O)O)cc3)CCCCC2)cc1)C(=O)O (stereo not given) [clinofibrate]
inactive: 1 nM -0.17% | 8.33 nM -1.53% | 100 nM -1.92% | 833.33 nM -1.83% | 10000 nM 0.41%

OC(c1ccccc1)(c1ccccc1)C1CCNCC1 [azacyclonol]
inactive: 1 nM -0.3% | 8.33 nM 1.56% | 100 nM -2.53% | 833.33 nM -0.09% | 10000 nM -3.58%

Nc1nc(=O)c2sc(=O)n([C@@H]3O[C@H](CO)[C@@H](O)[C@H]3O)c2[nH]1
inactive: 1 nM 2.96% | 8.33 nM 0.81% | 100 nM -0.66% | 833.33 nM 1.35% | 10000 nM -1.43%

N#Cc1ccnc(N2C(=O)CC[C@H]2C(=O)N(c2cncc(F)c2)[C@H](C(=O)NC2CC(F)(F)C2)c2ccccc2Cl)c1 [ivosidenib]
inactive: 1 nM -0.33% | 8.33 nM 3.62% | 100 nM 0.3% | 833.33 nM 0.14% | 10000 nM 3.82%

CCCc1c(OCCCOc2ccc(OCC(=O)O)cc2)ccc(C(C)=O)c1O
inactive: 1 nM 3.84% | 8.33 nM -0.07% | 100 nM 1.16% | 833.33 nM 1.63% | 10000 nM 1.76%

CC(C)(S)C(N)C(=O)O (stereo in doubt) [penicillamine-(racemic)]
inactive: 1 nM -0.3% | 8.33 nM -1.45% | 100 nM -0.335% | 833.33 nM -1.03% | 10000 nM -0.18%
